A short description of assay [1]: TOX21_p53_BLA_p2_viability: Viability Assessment in the Tox21 HCT-116 p53 Agonism Beta-lactamase Assay, Phase 2 (AID 2283591).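 Also: compound exposure lasted 16 h at 37 °C; actives lower the ATP signal meaning cytotoxicity.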 An outline of the steps: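 HCT116 p53-bla cells, 4000/well, dosed after 5 h plating (217-fold dilution of DMSO stocks) and incubated 16 h at 37C. Viability taken as cellular ATP by CellTiter-Glo luminescence after 30 min RT; signal loss marks cytotoxicity.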

For assay [2], the target named is Cellular tumor antigen p53 (Homo sapiens) (UniProt P04637). As to the kind of experiment: TOX21_p53_BLA_p2_ratio: Tox21 HCT-116 p53 Agonism Beta-lactamase Assay, Ratio, Phase 2 (AID 2283592). In outline: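 Cleaved-to-uncleaved substrate ratio (460 vs 530 nm) measured in HCT116 cells with an inducible beta-lactamase reporter linked to p53 activity. Compounds incubated 16 h at 37C before 2 h room-temperature CCF4-AM loading.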

Assay [3] has the same target. As to the kind of experiment: TOX21_p53_BLA_p3_ratio: Tox21 HCT-116 p53 Agonism Beta-lactamase Assay, Ratio, Phase 3 (AID 2283596). An outline of the steps: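 Cells were seeded at 4000/well, rested 5 h at 37C, then dosed with DMSO compound solutions (217-fold dilution) for 16 h. CCF4-AM substrate was loaded for 2 h at room temperature, and the 460/530 nm emission ratio was fitted for gain of signal versus DMSO.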

The nature of assay [4]: TOX21_p53_BLA_p4_viability: Viability Assessment in the Tox21 HCT-116 p53 Agonism Beta-lactamase Assay, Phase 4 (AID 2283597).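 Also: hits lower the luminescence signal meaning cytotoxicity.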 An outline of the steps: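 Viability is taken as cellular ATP: after 16 h compound exposure of HCT116 cells and a 2 h room-temperature CCF4-AM substrate step, CellTiter-Glo reagent is added and luminescence is measured 30 min later.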
In assay [5] the target is Cellular tumor antigen p53 (Homo sapiens) (UniProt P04637). As to the kind of experiment: TOX21_p53_BLA_p4_ratio: Tox21 HCT-116 p53 Agonism Beta-lactamase Assay, Ratio, Phase 4 (AID 2283601). An outline of the steps:
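HCT-116 p53 beta-lactamase reporter cells (4000/well) preincubated 5 h, then compound (217-fold dilution of DMSO stock) for 16 h at 37C. CCF4-AM substrate added 2 h at room temperature; 460/530 nm emission ratio fitted upward versus DMSO.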

Assay [6] shares this target. As to the kind of experiment: TOX21_p53_BLA_p5_ratio: Tox21 HCT-116 p53 Agonism Beta-lactamase Assay, Ratio, Phase 5 (AID 2283599). An outline of the steps:
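HCT-116 p53-bla cells (4000/well) plated 5 h, dosed with compound (217-fold DMSO dilution) for 16 h at 37 C; CCF4-AM substrate 2 h at room temperature. Activity is the 460/530 nm emission ratio (405 nm excitation), fitted in gain-of-signal direction versus DMSO.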

Assay [7] can be described thus: TOX21_p53_BLA_p5_viability: Viability Assessment in the Tox21 HCT-116 p53 Agonism Beta-lactamase Assay, Phase 5 (AID 2283600). An outline of the steps: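 Viability is taken from cellular ATP content, measured by luciferase luminescence in the same wells after the beta-lactamase ratio read. Cells are seeded at 4000 per well and exposed to DMSO-dissolved compounds, diluted 217-fold, for 16 h.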

Assay [8] can be described thus: ACEA_ER_AUC_viability: ACEA Biosciences xCELLigence Real-Time Cell Analysis on Estrogen Receptor Agonism for Viability (AID 2283782).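 Also: hit means loss of impedance signal meaning reduced cell growth or viability.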 An outline of the steps: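 Read-out: real-time electrical impedance (RT-CES) area under curve, loss of signal taken as reduced viability, normalized to DMSO baseline. T-47D cells, charcoal-stripped serum medium, compounds up to 100 uM final, continuous exposure, 80 h.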

Inconclusive results are not listed. Active and inactive are the calls of the source. The calls were made as follows: active = hit-call score of the fitted dose curve at least 0.9, where 1 is the maximum; inconclusive = response in the unintended direction; inactive = score below 0.9.

Chain of Cellular tumor antigen p53 (Homo sapiens) (P04637 whole entry, looked up): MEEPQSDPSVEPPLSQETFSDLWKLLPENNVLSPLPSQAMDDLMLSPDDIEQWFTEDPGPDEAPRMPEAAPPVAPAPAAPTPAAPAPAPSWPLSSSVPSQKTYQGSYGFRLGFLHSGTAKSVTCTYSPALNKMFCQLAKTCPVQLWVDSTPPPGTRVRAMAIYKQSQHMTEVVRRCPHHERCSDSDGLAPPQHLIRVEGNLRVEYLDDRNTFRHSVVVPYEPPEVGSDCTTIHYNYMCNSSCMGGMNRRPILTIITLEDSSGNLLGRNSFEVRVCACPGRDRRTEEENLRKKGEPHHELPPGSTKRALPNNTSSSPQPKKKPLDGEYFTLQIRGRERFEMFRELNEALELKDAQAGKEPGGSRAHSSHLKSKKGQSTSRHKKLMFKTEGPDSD

As to `CCCCCCCCCCCCCCCC(=O)OC[C@@H](COP(=O)([O-])OCC[N+](C)(C)C)OC(=O)CCCCCCCCCCCCCCC`, the compound was classed as inactive in assay [1], in assay [2], in assay [3], in assay [4] and in assay [5].

For `Oc1ccc(C2(c3ccc(O)cc3)CC3CC2C2CCCC32)cc1` (stereo not drawn), the half-maximal activity concentration (AC50) (as a rule, the concentration at which the activity in the assay is half-maximal) in assay [1] was 64.1 µM (active); in assay [2], 82.8 µM (active); in assay [4] it was 55.4 µM (active); in assay [5], 83.1 µM (active). For the same compound, the result in assay [3] was inactive.

Regarding `CCCCCCCCCCCC[N+](C)(C)CC(=O)O`, the compound was called inactive in assay [1], in assay [2], in assay [3], in assay [4], in assay [6] and in assay [5].

`COc1ccc(C(=O)c2ccc(OC)cc2O)c(O)c1`: the result in assay [1], in assay [2], in assay [3], in assay [4] and in assay [5] was inactive.

Take `CCCCCCCCCCCCCCCCCCOCC(O)CO` (stereo not drawn): the compound was called inactive in assay [1], in assay [2], in assay [3], in assay [6], in assay [7] and in assay [5].

For `CC(C)c1ccccc1`, the outcome in assay [1], in assay [2], in assay [3], in assay [6] and in assay [5] was inactive.

Turning to `CC(=C(CCOP(=O)(O)O)SC(=O)c1ccccc1)N(C=O)Cc1cnc(C)nc1N`, the outcome in assay [1], in assay [2], in assay [3], in assay [6] and in assay [5] was inactive.

With `CC(=O)N[C@@H](CC(C)C)C(=O)O`, the result in assay [1], in assay [2], in assay [3], in assay [6], in assay [7] and in assay [5] was inactive.

`C=CC(=O)OCCOC(=O)CCC(=O)O`: the call in assay [1], in assay [2], in assay [3], in assay [6] and in assay [5] was inactive.

Regarding `CC/C=C\C/C=C\C/C=C\C/C=C\C/C=C\C/C=C\CCC(=O)O`, the outcome in assay [1], in assay [2], in assay [3], in assay [6] and in assay [5] was inactive.

In the case of `CCCC/C=C/CCCCO`, the compound was classed as inactive in assay [1], in assay [2], in assay [3], in assay [6], in assay [7] and in assay [5]. In assay [8], the AC50 was 50 µM (active).

For `O=C(O)[C@H](CC(=O)N1C[C@H]2CCCC[C@H]2C1)Cc1ccccc1`, the compound was classed as inactive in assay [1], in assay [2], in assay [3], in assay [6] and in assay [5].

In the case of `C=CCn1cc[n+](C)c1`, the outcome in assay [1], in assay [2], in assay [3], in assay [6], in assay [7] and in assay [5] was inactive.

As for `CCOC(=O)COc1ccc2c(C)c(CCN(CC)CC)c(=O)oc2c1`, the outcome in assay [1], in assay [2], in assay [3], in assay [6], in assay [7] and in assay [5] was inactive.

In the case of `CC(=O)N[C@@H]([C@@H](O)[C@H](O)[C@H](O)CO)[C@@H](O)CC(=O)C(=O)O`, the compound was classed as inactive in assay [1], in assay [2], in assay [3], in assay [6] and in assay [5].

As for `OCCN1CCN(CCO)CC1`, the outcome in assay [1], in assay [2], in assay [3], in assay [6], in assay [7] and in assay [5] was inactive.

Regarding `Oc1cc(O)c(Cl)cc1Cl`, the compound was classed as inactive in assay [1], in assay [3], in assay [6] and in assay [5]. Also, the half-maximal activity concentration (AC50) in assay [2] is 64.5 µM (active).

For the origin of these results see PubChem BioAssay (EPA / NIEHS).
